Screening data from PubChem BioAssay.
ATXN2 expr inh – Primary qHTS for Inhibitors of ATXN expression; AID 1745845, 2022; Potency, µM (doses to about 57 µM), without a hit: at the highest dose activity change, negative = inhibition, actives largely listed as inhibitors; 360,000 tested, 0.72% active; HEK-293 ATXN2-luciferase reporter, luminescence, 24 h; further: on the % scale 0 is the no-effect control and ±100 the full control effect; nearly all actives have a fitted effect of over 55% in size
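ATXN2-luciferase reporter cells (luciferase flanked by upstream and downstream ATXN2 gene portions) were treated 24 h at 37 °C with compounds at up to 57 uM. SteadyGlo luminescence gave expression; GF-AFC fluorescence gave viability.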
TGFb SMAD3 inh – qHTS for Inhibitors of TGF-b. HepG2 CAGA-GFP TGF-b/SMAD3 reporter, GFP fluorescence, 18 h; TGF-beta stimulated, 500 pg/mL final. Potency, µM (doses to about 46.1 µM), without a hit: at the highest dose activity, negative = inhibition, actives largely listed as inhibitors. 410,000 tested, 1.2% active. AID 588855, 2011; further: on the % scale 0 is the no-effect control and ±100 the full control effect; nearly all actives have a fitted effect of over 65% in size
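GFP signal (ex488/em500-530) from TGF-beta-stimulated HEPG2 CAGA-GFP cells, 500 pg/mL final, 18 h at 37 degrees C in DMEM plus 1% FBS, normalized to unstimulated and DMSO-stimulated controls.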
HT1080-NT tox – qHTS for induction of synthetic lethality in tumor cells producing 2HG: qHTS for the HT-1080-NT fibrosarcoma cell line | HT-1080-NT fibrosarcoma viability, CellTiter-Glo ATP luminescence, 48 h | Potency, µM (series often up to 46.1 µM), for inactives: at the highest dose activity, negative = less viability, actives largely listed as cytotoxic | 360,000 tested, 1.6% active;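 further: NT is the 2HG producing partner of a matched IDH1 knockdown line; 0% = DMSO-treated cells and -100% = media-only wells without cells; nearly all actives have a fitted effect of over 55% in size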
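A 48-hour cytotoxicity screen used HT-1080-NT cells plated 2 hours before compound delivery. ATP-based CellTiter-Glo luminescence measured viability, normalized to DMSO and no-cell controls.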
HepG2 tox – qHTS for Inhibitors of TGF-b: Cytotox Counterscreen; HepG2 CAGA-GFP viability, ATP luminescence, 18 h; 410,000 tested, 0.76% active; AID 588856, 2011; Potency, µM (doses to about 46.1 µM), without a hit: at the top dose activity change, negative = cytotoxicity, most hits filed as cytotoxic
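HepG2 CAGA-GFP cells (1000/well, DMEM with 1% FBS) received compound, then TGF-beta at 500 pg/mL final, and were incubated 18 hours at 37 degrees C. Viability was read by CellTiter-Glo luminescence. Media-only wells were set as complete cell-killing and DMSO as no toxicity.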
HT1080 IDH1KD tx – qHTS for induction of synthetic lethality in tumor cells producing 2HG: qHTS for the HT-1080-IDH1KD cell line | HT-1080 IDH1 knockdown viability, ATP luminescence, 48 h | Potency, µM (titrated, usually from 46.1 µM), for inactives: at the top dose activity, negative = toxicity, usual class: cytotoxic | 360,000 tested, 2% active | AID 686971, 2013;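 further: 0% = DMSO wells and -100% = cell-free medium wells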
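HT-1080-IDH1KD cells (IDH1 knocked down), 750/well in RPMI with 5% FBS, treated with compound 48 h at 37 degrees C. Viability by CellTiter-Glo luminescence, normalised to DMSO and no-cell wells; concentration-response curves classed.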
S2 tox – Viability Counterscreen for Primary qHTS for Inhibitors of ATXN expression; S2 cells (HEK-293 line with an ATXN2-luciferase reporter) viability, CellTiter-Fluor protease fluorescence, 24 h; Potency, µM (titrated, usually from 56.7 µM), hits mostly cytotoxic; AID 651635, 2014; 400,000 tested, 0.49% active; further: nearly all actives have a fitted effect of over 40% in size
* hit, by the source's call. A selection: hits, their analogues and other compounds. The true share with any hit is near 3.8%. The call rests on the fitted dose curve; in most records, active means well fitted curve in the direction sought with a large enough effect; inconclusive means small, poorly fitted or top-dose-only effect, or another doubt; inactive means no such curve, though single readings can be large; an effect the other way counts as inactive or inconclusive. Potency means the concentration at half of the fitted maximal effect.

Screening COc1cccc(CN2CCC2(C)C(=O)Nc2cccc3cccnc23)c1OC (configuration not stated) returned ATXN2 expr inh 2.5µM*, TGFb SMAD3 inh 11µM*, HT1080-NT tox inconclusive, HepG2 tox -57%, HT1080 IDH1KD tx inconclusive and S2 tox inconclusive.
`CCOc1ccc(OCCNC(=O)c2cc(C3CC3)nc3c2cnn3C(C)C)cc1` gave ATXN2 expr inh -28%, TGFb SMAD3 inh 13µM*, HT1080-NT tox -6%, HepG2 tox -34%, HT1080 IDH1KD tx -24% and S2 tox inactive.
`Cc1cc(N2CCN(C)CC2)nc2ccc(NC(=S)N3CCN(c4ccccn4)CC3)cc12` gave ATXN2 expr inh -18%, TGFb SMAD3 inh -25%, HT1080-NT tox 16µM*, HepG2 tox -27%, HT1080 IDH1KD tx inconclusive and S2 tox inactive.
For Fc1ccc(-c2nnc3ccc(N4CCc5ccccc5C4)nn23)cc1 the results were ATXN2 expr inh 32µM*, TGFb SMAD3 inh 20%, HT1080-NT tox 0%, HepG2 tox 1% and HT1080 IDH1KD tx -20%.
For Cc1ccc(C)c(C2NC(=O)c3ccccc3N2)c1 (configuration not stated) the results were TGFb SMAD3 inh -2%, HT1080-NT tox inconclusive, HepG2 tox -3%, HT1080 IDH1KD tx 2.3µM* and S2 tox inactive.
`COC(=O)c1ccccc1NC(=O)c1nc(S(=O)(=O)Cc2ccccc2F)ncc1Cl` gave ATXN2 expr inh 9%, TGFb SMAD3 inh -2%, HepG2 tox 4% and S2 tox inactive.
For COc1cc2nc(N(C)C)c(CNCc3nonc3C)cc2c(OC)c1OC the results were S2 tox inactive.
Screening COc1cc(C)c(C(C)C)cc1S(=O)(=O)n1cnc(C)c1 returned ATXN2 expr inh -8%, TGFb SMAD3 inh inconclusive, HT1080-NT tox inconclusive, HepG2 tox -11%, HT1080 IDH1KD tx 9.2µM* and S2 tox inactive.
O=S(=O)(N=Cc1c(O)ccc2ccccc12)c1cccs1 was read as ATXN2 expr inh 47%.
`COCCNc1nc(Oc2ccc(NC(C)=O)cc2)c2sc(-c3ccccc3)cc2n1` gave ATXN2 expr inh inconclusive, TGFb SMAD3 inh inconclusive, HT1080-NT tox inconclusive, HepG2 tox -58%, HT1080 IDH1KD tx -6% and S2 tox inconclusive.
For Cc1ccc(C)c(NC(=S)NNc2ccc(F)cc2F)c1 the results were ATXN2 expr inh -3%, TGFb SMAD3 inh -1%, HT1080-NT tox 26µM*, HepG2 tox 10%, HT1080 IDH1KD tx 26µM* and S2 tox inactive.
O=C(c1ccc2c(=O)n(CCc3ccccc3)c(=O)[nH]c2c1)N1CCN(C(=O)c2ccco2)CC1 was read as HT1080-NT tox 10% and HT1080 IDH1KD tx 21%.
For O=C(Cc1nc2ccccc2[nH]1)N1CCC(n2c(C3CCC3)nc3cccnc32)CC1 the results were S2 tox inactive.
`Cc1ccc(NC(=O)CSc2nc(C)c(Cc3ccccc3)c(=O)[nH]2)cc1C` gave ATXN2 expr inh -17%, TGFb SMAD3 inh 8.9µM*, HT1080-NT tox 1%, HepG2 tox -21%, HT1080 IDH1KD tx 6% and S2 tox inactive.
CCN1CCCC1CNc1ncnc2c1[nH]c1ccc(Cl)cc12 (configuration not stated) was read as ATXN2 expr inh inconclusive, TGFb SMAD3 inh -28%, HT1080-NT tox 15µM*, HepG2 tox -40%, HT1080 IDH1KD tx inconclusive and S2 tox inactive.
`C/C(=N/NC(=O)c1cccs1)c1c(C)[nH]n(-c2nc3ccccc3s2)c1=O` gave ATXN2 expr inh inconclusive, TGFb SMAD3 inh -27%, HT1080-NT tox 2.3µM*, HepG2 tox 1µM*, HT1080 IDH1KD tx 2.6µM* and S2 tox inactive.
Screening Cc1ccc(Cl)cc1NC(=O)Cn1nc2c(cc1=O)CC(C)CC2 (configuration not stated) returned TGFb SMAD3 inh 11% and HepG2 tox -3%.
For O=C(O)c1cn(C2CC2)c2cc(Cl)c(F)cc2c1=O the results were ATXN2 expr inh 21% and S2 tox inactive.
For Cc1c(CN2CCC(CO)(Cc3cccc(C(F)(F)F)c3)CC2)c2ccccc2n1C the results were ATXN2 expr inh 35µM*, TGFb SMAD3 inh inconclusive, HT1080-NT tox -13%, HepG2 tox 25µM* and HT1080 IDH1KD tx inconclusive.
Cc1ccc(NC(=O)C2CCN(S(=O)(=O)c3ccc4c(c3)NC(=O)C(C)S4)CC2)cc1Cl (configuration not stated) was read as TGFb SMAD3 inh 2.2µM*, HT1080-NT tox inconclusive, HepG2 tox -11%, HT1080 IDH1KD tx inconclusive and S2 tox inconclusive.
NC(=O)CSc1nnc(-c2ccccn2)n1Cc1ccco1 was read as ATXN2 expr inh -12%, TGFb SMAD3 inh 25%, HT1080-NT tox 10%, HepG2 tox -2%, HT1080 IDH1KD tx -1% and S2 tox inactive.
`CC(C)(C)C1CCc2onc(C(=O)Nc3ccc4c(c3)OCO4)c2C1` (configuration not stated) gave ATXN2 expr inh -14%, TGFb SMAD3 inh -3%, HT1080-NT tox inconclusive, HepG2 tox 10%, HT1080 IDH1KD tx 13µM* and S2 tox inactive.
`O=C(O)Cc1coc2ccc3ccccc3c12` gave ATXN2 expr inh -10%, TGFb SMAD3 inh 0%, HT1080-NT tox -13%, HepG2 tox -4%, HT1080 IDH1KD tx -3% and S2 tox inactive.
FC(F)Oc1ccc(NC(=S)NCc2ccccc2)cc1Cl was read as ATXN2 expr inh inconclusive, TGFb SMAD3 inh inconclusive, HT1080-NT tox inconclusive, HepG2 tox -49%, HT1080 IDH1KD tx inconclusive and S2 tox inactive.
